# Measured values: the supplement of paper PMC10849652
# Of roughly 8,800 targets only a part is listed; those with a hit were picked by preference. About 0.5% of all pairs of compound and target were hits. A number with no mark means an inactive call.
# Experiments:
# Assay in all cases: log2 fold change, soluble protein after heating vs DMSO (PISA); higher = thermal stabilisation; K562 lysate, 10 uM; active = over 0.2 and 3.5 SD of the protein, either way, in both replicates (recomputed)
# [1] = compound: C#Cc1cccc(Nc2ncnc3cc(OCCOC)c(OCCOC)cc23)c1 [erlotinib]
# In short: (§1)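 Soluble protein was defined as the supernatant remaining after 21,000xg for 90 min, following pooling of heated aliquots and adjustment to 0.5% NP-40 at 4°C. Before that, crude K562 extract at 1 mg/mL protein in PBS pH 7.4 with 1 mM MgCl2 was treated with 10 μM compound for 30 min and heated for 3 min across 48°C-58°C. Quantification used TMTpro 16plex LC-MS/MS with channel sums equalised, and values are log-two fold changes in thermal stability relative to solvent controls from duplicates.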
# [2] = compound: C/C(=N\NC(=O)C1=CC(=CC=C1)S(=O)(=O)N2CCOCC2)/C3=C(C=CC(=C3)Cl)O
# In short: as §1
# [3] = compound: C1=CC(=CC=C1C2=NC3=C(N2)C=C(C=C3)C(=O)N)OC4=CC=C(C=C4)Cl
# In short: as §1
# [4] = compound: C1=CC2=C(C=CC(=C2)/C=C\3/C(=O)NC(=NCC4=CC=CS4)S3)N=C1
# In short: as §1
# [5] = compound: C1=CC2=NC=CN=C2C=C1/C=C/3\C(=O)NC(=O)S3
# In short: as §1
# [6] = compound: C1=CC=C(C=C1)C2=NC(=C(N2)C3=CC=NC=C3)C4=CC(=C(C=C4)Cl)O
# In short: as §1
# [7] = compound: C1=CC=C2C(=C1)C3=NNC4=CC=CC(=C43)C2=O
# In short: as §1
# [8] = compound: C1COCCN1CCN2C3=CC=CC=C3N=C2NC(=O)C4=CC(=CC=C4)[N+](=O)[O-] [IRAK-1-4 Inhibitor I]
# In short: as §1
# [9] = compound: C=CC(=O)N1CCC[C@@H](n2nc(-c3ccc(Oc4ccccc4)cc3)c3c(N)ncnc32)C1 [ibrutinib]
# In short: as §1
# [10] = compound: CC(=O)c1cnc2ccc(-c3cc(Cl)c(O)c(Cl)c3)nc2c1N[C@H]1CC[C@H](CN(C)C)CC1
# In short: as §1
# [11] = compound: CC(C)(C)Cn1c(N)nc2ccc(-c3[nH]c(C(C)(C)C)nc3-c3ccc(F)cc3)nc21 [ralimetinib]
# In short: as §1
# [12] = compound: CC(C)(O)CC(=O)NCCn1ccc2ncnc(Nc3ccc(Oc4cccc(C(F)(F)F)c4)c(Cl)c3)c21
# In short: as §1
# [13] = compound: CC(C)C1=C2N=C(C=C(N2N=C1)NCC3=CC=CC=C3)NCCCCCCN
# In short: as §1
# [14] = compound: CC1=C(C(CC(=O)N1)C2=CC=C(C=C2)C(F)(F)F)C(=O)NC3=C(C=C4C(=C3)C=NN4)F
# In short: as §1
# [15] = compound: CC1=C(C=C(C=C1)NC(=O)C2=CC(=CC=C2)C(C)(C)C#N)NC3=CC4=C(C=C3)N=CN(C4=O)C
# In short: as §1
# [16] = compound: CC1=C(C=C(C=C1)NC(=O)C2=CC(=CC=C2)N(C)C)NC(=O)C3=CC=C(C=C3)O
# In short: as §1
# [17] = compound: CC1=CC=C(C=C1)SC2=C3C=C(SC3=CN=C2)C(=O)N
# In short: as §1
# [18] = compound: C1CCN(C1)C(=O)NC2=CC=CC(=C2)NC3=NC=C(C(=N3)NCCC4=CN=CN4)Br
# In short: as §1
# [19] = compound: C1CN(CCC1(CC2=CC=C(C=C2)Cl)N)C3=NC=NC4=C3C=CN4
# In short: as §1
# [20] = compound: CC1=C(C2=C(C=C1)C(=O)C3=CC=CC=C3N2CCCN)C
# In short: as §1
# UniProt Q96SZ6, sequence (Q96SZ6 whole entry, looked up): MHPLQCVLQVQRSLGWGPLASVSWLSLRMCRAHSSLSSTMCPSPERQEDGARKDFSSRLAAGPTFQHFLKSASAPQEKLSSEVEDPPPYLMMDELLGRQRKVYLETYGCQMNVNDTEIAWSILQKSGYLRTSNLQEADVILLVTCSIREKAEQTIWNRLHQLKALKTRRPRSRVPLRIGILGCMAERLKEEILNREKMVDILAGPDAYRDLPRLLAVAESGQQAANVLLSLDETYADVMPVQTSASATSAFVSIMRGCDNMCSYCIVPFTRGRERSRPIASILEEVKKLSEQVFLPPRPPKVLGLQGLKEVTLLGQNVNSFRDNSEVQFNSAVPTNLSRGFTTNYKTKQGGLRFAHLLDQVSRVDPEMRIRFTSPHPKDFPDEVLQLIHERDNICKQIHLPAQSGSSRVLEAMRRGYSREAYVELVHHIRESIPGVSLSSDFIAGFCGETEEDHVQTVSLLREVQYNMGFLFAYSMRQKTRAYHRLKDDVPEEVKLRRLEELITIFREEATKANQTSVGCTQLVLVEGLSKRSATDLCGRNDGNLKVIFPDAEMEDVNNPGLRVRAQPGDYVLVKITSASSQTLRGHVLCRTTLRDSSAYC
# UniProt P55212, sequence (P55212 whole entry, looked up): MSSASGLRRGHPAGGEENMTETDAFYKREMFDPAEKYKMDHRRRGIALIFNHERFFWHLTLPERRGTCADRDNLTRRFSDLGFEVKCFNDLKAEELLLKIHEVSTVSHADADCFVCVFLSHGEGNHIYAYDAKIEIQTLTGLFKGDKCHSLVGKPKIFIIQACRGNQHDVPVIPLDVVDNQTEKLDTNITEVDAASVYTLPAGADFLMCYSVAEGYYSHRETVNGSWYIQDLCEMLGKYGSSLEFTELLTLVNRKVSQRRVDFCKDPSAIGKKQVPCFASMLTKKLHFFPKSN
# UniProt P46527, sequence (P46527 whole entry, looked up): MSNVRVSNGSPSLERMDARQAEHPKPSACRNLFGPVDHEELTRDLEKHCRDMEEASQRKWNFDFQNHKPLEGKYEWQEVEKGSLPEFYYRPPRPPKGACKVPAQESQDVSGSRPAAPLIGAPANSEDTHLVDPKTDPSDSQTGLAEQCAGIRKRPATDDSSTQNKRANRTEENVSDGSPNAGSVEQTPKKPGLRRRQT
# UniProt Q13825, sequence (Q13825 whole entry, looked up): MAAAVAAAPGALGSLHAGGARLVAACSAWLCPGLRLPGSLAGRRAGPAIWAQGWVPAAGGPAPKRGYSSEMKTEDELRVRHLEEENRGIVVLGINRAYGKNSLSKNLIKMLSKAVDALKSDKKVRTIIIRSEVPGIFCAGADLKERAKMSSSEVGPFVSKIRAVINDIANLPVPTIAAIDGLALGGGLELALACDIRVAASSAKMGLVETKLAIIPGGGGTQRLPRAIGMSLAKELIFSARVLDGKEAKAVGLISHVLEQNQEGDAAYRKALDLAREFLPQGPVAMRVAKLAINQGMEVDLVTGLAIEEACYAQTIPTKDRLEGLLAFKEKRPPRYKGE
# UniProt O60826, sequence (O60826 whole entry, looked up): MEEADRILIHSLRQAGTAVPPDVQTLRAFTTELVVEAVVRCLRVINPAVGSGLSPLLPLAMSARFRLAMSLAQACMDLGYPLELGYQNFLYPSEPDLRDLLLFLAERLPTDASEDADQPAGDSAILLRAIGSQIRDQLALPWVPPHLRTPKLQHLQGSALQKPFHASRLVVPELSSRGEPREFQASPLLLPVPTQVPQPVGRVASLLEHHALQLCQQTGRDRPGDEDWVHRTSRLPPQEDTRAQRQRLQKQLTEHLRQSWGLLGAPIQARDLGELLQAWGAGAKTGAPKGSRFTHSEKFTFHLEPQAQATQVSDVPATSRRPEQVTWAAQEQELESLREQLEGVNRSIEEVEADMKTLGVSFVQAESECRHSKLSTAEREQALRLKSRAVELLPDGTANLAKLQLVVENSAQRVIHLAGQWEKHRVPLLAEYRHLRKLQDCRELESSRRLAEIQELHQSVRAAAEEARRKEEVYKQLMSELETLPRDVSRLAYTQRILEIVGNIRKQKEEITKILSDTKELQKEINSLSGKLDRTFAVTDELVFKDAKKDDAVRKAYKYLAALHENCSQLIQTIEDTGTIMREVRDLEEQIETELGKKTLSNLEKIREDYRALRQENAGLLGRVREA
# UniProt Q5U623, sequence (Q5U623 whole entry, looked up): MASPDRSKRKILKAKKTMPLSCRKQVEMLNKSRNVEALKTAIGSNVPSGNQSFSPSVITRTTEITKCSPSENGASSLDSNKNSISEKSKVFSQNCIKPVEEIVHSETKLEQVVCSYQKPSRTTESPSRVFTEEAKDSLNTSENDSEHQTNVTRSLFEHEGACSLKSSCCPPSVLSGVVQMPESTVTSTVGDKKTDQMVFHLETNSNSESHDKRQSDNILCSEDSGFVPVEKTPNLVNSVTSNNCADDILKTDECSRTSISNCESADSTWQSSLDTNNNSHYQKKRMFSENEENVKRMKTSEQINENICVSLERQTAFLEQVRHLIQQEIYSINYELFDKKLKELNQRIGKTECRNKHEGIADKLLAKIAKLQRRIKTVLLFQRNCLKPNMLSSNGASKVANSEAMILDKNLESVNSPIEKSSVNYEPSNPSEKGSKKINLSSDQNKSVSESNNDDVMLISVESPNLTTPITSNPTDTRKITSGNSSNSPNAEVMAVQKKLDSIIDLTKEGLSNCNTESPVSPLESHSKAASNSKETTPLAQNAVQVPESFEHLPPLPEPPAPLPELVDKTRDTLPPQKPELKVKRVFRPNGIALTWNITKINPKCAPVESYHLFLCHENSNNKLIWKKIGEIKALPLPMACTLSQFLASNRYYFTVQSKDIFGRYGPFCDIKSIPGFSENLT
# UniProt P11274, sequence (P11274 whole entry, looked up): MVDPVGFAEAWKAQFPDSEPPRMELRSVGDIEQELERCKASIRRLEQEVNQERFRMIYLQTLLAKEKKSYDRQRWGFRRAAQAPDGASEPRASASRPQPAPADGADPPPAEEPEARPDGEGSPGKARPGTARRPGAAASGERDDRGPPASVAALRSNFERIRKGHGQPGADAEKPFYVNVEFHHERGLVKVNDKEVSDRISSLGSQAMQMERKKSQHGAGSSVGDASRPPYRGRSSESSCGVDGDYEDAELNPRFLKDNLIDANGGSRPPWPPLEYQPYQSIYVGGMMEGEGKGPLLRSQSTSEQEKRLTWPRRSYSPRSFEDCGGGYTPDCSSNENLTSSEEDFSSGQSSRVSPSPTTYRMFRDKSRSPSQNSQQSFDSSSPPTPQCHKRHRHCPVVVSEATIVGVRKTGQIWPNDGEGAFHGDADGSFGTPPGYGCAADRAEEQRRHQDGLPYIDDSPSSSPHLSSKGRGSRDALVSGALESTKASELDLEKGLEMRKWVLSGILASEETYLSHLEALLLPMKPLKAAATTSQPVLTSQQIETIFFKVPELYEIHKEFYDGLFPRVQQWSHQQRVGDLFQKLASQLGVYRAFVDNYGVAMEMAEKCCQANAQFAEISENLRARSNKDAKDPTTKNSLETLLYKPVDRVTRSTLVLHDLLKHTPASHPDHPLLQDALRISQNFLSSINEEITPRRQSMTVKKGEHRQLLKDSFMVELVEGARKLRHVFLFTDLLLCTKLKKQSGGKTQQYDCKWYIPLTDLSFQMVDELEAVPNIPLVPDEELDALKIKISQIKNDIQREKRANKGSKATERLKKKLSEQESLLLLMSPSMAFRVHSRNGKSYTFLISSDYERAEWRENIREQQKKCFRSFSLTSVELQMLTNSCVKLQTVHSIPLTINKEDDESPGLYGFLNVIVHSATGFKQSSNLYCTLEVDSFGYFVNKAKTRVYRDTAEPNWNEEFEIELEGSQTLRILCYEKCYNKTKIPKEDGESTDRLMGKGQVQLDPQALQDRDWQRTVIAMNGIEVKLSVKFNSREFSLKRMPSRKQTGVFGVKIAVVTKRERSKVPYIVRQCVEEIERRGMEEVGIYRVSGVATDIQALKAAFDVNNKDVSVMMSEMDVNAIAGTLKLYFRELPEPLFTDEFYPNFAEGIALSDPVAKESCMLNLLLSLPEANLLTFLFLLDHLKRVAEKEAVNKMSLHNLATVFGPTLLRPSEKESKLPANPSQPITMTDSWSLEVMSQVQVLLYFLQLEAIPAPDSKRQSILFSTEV
# UniProt P15056, sequence (P15056 whole entry, looked up): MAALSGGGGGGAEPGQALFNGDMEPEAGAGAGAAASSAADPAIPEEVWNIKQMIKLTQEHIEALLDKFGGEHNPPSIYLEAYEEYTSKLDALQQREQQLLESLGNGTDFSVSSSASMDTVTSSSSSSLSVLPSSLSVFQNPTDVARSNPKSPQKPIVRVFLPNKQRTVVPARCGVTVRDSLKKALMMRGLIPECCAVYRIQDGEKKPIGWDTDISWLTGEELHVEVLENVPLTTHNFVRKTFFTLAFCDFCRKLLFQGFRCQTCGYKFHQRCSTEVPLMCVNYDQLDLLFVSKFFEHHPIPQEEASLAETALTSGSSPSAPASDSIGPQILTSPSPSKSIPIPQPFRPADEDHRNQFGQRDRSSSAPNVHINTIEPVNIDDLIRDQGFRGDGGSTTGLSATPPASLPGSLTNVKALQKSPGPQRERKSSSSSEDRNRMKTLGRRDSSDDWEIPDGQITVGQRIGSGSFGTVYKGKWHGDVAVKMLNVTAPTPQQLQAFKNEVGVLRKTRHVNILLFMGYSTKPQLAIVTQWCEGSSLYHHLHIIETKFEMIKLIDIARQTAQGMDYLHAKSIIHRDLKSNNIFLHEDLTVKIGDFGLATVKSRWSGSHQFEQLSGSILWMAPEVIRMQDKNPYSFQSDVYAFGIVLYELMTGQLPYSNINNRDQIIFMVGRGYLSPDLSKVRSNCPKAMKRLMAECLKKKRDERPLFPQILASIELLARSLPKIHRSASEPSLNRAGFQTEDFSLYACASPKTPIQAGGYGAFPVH
Target,log2 fold change [1],log2 fold change [2],log2 fold change [3],log2 fold change [4],log2 fold change [5],log2 fold change [6],log2 fold change [7],log2 fold change [8],log2 fold change [9],log2 fold change [10],log2 fold change [11],log2 fold change [12],log2 fold change [13],log2 fold change [14],log2 fold change [15],log2 fold change [16],log2 fold change [17],log2 fold change [18],log2 fold change [19],log2 fold change [20]
ATF7IP2 (UniProt Q5U623),0.012,-0.034,0.086,0.026,-0.069,-0.027,-0.132,0.027,0.054,-0.03,0.045,-0.201,0.058,-0.056,0.097,-0.04,-0.088,,,
CDK17 isoform 2 (UniProt Q00537),-0.156,-0.007,0.173,0.099,-0.114,0.005,0.046,0.055,-0.029,,-0.019,-0.003,-0.037,-0.162,0.029,0.057,,0.124,0.068,-0.08
C18orf25 isoform 2 (UniProt Q96B23),0.031,0.098,-0.059,-0.002,0.185,0.055,-0.011,0.003,0.126,0.1,-0.065,-0.027,-0.013,-0.088,,-0.017,-0.076,-0.01,-0.063,0.015
C3orf33 (UniProt Q6P1S2),0.195,-0.205,0.209,-0.124,0.068,0.032,0.123,-0.281,-0.045,-0.084,0.17,0.012,-0.001,0.046,0.117,-0.205,0.008,,,-0.031
CCDC22 (UniProt O60826),-0.039,-0.007,0.002,0.02,-0.03,-0.017,-0.06,0.011,0.006,0.033,-0.005,-0.045,-0.009,0.005,-0.01,0.025,-0.027,0.007,0.03,0.001
BTK isoform 2 (UniProt Q06187),0.002,0.017,-0.046,0.031,0.025,-0.005,-0.05,-0.017,,0.012,0.014,0.02,-0.01,0.005,0.055,0.042,-0.011,0.077,-0.052,-0.032
ATP6V0A2 (UniProt Q9Y487),0.026,0.027,0.044,-0.006,0.035,0.004,-0.024,0.042,0.016,-0.017,0,-0.073,-0.077,0.007,0.041,-0.032,0.012,-0.012,0,-0.014
CDKN1B (UniProt P46527),-0.079,-0.067,0.011,0.012,0.026,-0.038,0.03,-0.086,0.141,0.013,0.037,0.069,-0.037,,-0.325,-0.019,0.017,0.045,0.003,-0.053
AVEN (UniProt Q9NQS1),0.111,0.077,-0.205,-0.079,0.183,0.06,0.055,-0.096,-0.03,,-0.061,-0.079,0.055,0.009,0.1,-0.08,,-0.023,-0.013,0.027
BRAF (UniProt P15056),-0.05,-0.101,-0.04,0.013,-0.008,,0,-0.005,0.29,,0.008,,0.032,0.004,0.65 (active),,-0.021,-0.007,0.027,-0.111
CASP6 (UniProt P55212),-0.006,0.031,-0.006,-0.004,0.006,0,-0.005,0.015,-0.029,0.034,0.074,0.011,-0.042,-0.012,-0.003,-0.02,-0.008,0.012,0.017,0.005
CD80 (UniProt P33681),-0.139,0.041,0.063,-0.013,,-0.087,-0.02,0.096,,0.034,0.207,-0.051,-0.136,0.106,0.043,-0.119,0.014,0.058,-0.029,-0.084
AUH (UniProt Q13825),0.003,-0.031,0.083,-0.042,0.111,0.027,-0.035,-0.008,0.024,0.103,-0.161,-0.003,0.011,,0.015,-0.132,-0.058,0.026,-0.045,-0.304
CDK5RAP1 (UniProt Q96SZ6),-0.059,0.007,-0.029,0.005,-0.392 (active),0.043,0.016,-0.018,-0.369,,-0.018,-0.062,0.122,-0.002,-0.001,0.045,,-0.016,0.041,-0.027
BCR (UniProt P11274),-0.006,0.037,0.047,0.012,-0.01,0.004,-0.052,-0.041,-0.026,0.037,0.025,-0.025,0.014,-0.001,0.025,0,0.017,-0.025,-0.011,-0.032
CEP152 (UniProt O94986),-0.011,-0.043,0.142,-0.1,0.139,0.099,0.123,0.086,-0.077,,0.144,-0.092,-0.062,-0.04,0.095,-0.067,,-0.07,0.073,-0.071
CDK8 (UniProt P49336),-0.012,-0.059,0.028,-0.128,0.068,0.004,0.128,0.029,0.006,0.097,-0.041,-0.011,-0.073,-0.058,0.088,0.016,0.16,,,0.095
